KCNH2 3.1 block = blocks the human KCNH2 3.1 channel isoform; U2OS KCNH2 3.1, thallium flux FluxOr; stronger effect = lower value; activity change, % (tested at about 1.8 µM); 340,000 compounds, 0.95% hits;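 active means maximum activity change below -70%; inconclusive means maximum activity change from -70% to -50%; inactive means maximum activity change above -50%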;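 further: thallium influx rate constant from kinetic fluorescence after stimulation buffer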
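Virally transduced U2OS (3.1 isoform, 4 h infection in dark at RT) → overnight 37 C → FluxOr + Red40 in HBSS/HEPES, 45 min → stimulation buffer, 2 min kinetic read → rate constant vs DMSO controls.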
Giardia kill = kills Giardia lamblia. activity change, % at 7.66 µM, hits read low. 340,000 compounds, 0.15% hits. AID 540267. Giardia lamblia trophozoite viability; in the data active means activity change below about -80%; inconclusive means between about -30% and that limit;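 further: parasites exposed to compound for two days anaerobically before the ATP read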
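Viability, read as ATP luminescence: trophozoites at 100 cells/well, compound added, 48 hrs anaerobic at 37 deg C, then 15-30 min room-temperature development before reading.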
Coupling enz = inhibits coupling enzyme system, counter-screen for aldolase hits; coupling enzyme system counterscreen, AmpLite Red fluorescence; activity change, negative = inhibition, % at 58.2 µM, hits read low; 290,000 compounds, 0.67% hits; AID 2472; in the data active means activity change below about -30%
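Counterscreen of the coupled detection system alone, without aldolase: glyceraldehyde-3-phosphate coupling enzymes plus AmpLite Red readout. Compounds at 57.5 uM final, 10 min RT preincubation, 20 min RT reaction, fluorescence 525/598 nm.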
hERG WT inh = blocks the wildtype human KCNH2 potassium channel. 340,000 compounds, 0.37% hits. U2OS, BacMam KCNH2, thallium flux FluxOr; stronger effect = lower value. activity change, % at 1.84 µM;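 active means maximum activity change below -70%; inconclusive means maximum activity change between -70% and -50%; inactive means maximum activity change above -50%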
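U2OS cells were transduced with wild-type KCNH2 virus (2.03 x 10^8 / mL) for 4 h at room temperature, then cultured overnight at 37 C. Thallium flux was read with FluxOr dye. Rate constants were normalized to DMSO controls.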
USP1 inh = inhibitors of human USP1/UAF1 deubiquitinase. 390,000 compounds, 0.23% hits. recombinant USP1/UAF1, Ub-Rhodamine cleavage fluorescence. Potency, µM (top dose mostly 57.1 µM), for the others: at the highest dose activity change, negative = inhibition, usual class: inhibitors; active means well fitted inhibition curve with a large enough effect; inconclusive means small, poorly fitted or top-dose-only effect; inactive means no such curve, though single readings can be large or run the other way; further: potency means the concentration at half of the fitted maximal effect; nearly all actives have a fitted effect of over 60% in size
Target sequence (O94782 whole entry, looked up): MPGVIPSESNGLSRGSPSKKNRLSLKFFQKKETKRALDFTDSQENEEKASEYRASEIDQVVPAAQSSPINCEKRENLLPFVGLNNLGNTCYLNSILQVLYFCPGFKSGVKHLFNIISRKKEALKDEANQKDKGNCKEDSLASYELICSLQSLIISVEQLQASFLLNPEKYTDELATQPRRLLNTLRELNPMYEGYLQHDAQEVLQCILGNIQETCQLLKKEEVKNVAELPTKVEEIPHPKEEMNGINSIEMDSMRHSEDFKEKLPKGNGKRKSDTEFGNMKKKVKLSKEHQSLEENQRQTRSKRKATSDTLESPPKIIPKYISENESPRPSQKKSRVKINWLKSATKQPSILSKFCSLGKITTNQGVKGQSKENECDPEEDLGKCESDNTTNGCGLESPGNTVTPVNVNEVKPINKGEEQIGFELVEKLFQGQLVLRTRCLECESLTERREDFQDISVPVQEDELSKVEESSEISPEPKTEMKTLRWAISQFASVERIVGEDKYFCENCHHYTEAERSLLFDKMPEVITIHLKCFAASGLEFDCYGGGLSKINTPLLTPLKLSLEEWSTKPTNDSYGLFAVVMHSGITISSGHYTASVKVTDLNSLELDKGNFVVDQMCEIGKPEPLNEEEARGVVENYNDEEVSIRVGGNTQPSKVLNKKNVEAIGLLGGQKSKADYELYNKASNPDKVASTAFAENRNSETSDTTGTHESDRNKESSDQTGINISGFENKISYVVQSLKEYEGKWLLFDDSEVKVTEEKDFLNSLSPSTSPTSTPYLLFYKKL
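In this screen, compounds sit with the deubiquitinase complex (1nM) for 15 min at room temperature before Ub-Rho is added at 150nM final. Fluorescence rise is then followed for 6 reads every 60 seconds.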
* = called active by the depositor; ? = inconclusive; / = no result given. A selection: hits, their analogues and other compounds. The true share with any hit is near 1.7%. On the % scale 0 is the no-effect control and ±100 the full control effect.

SMILES	KCNH2 3.1 block	Giardia kill	Coupling enz	hERG WT inh	USP1 inh
CNC(=O)NC(=O)C(C)OC(=O)c1cc2c(s1)CCCCC2 (configuration not stated)	-98.0*	2.7	-0.3	-4.9	1.8%
CN(C)CC/C=C1/c2ccccc2Sc2c(O)cc(Cl)cc21	-5.2	-12.5	-30.8*	14.4	-15.6%
O=C1c2ccccc2C(=O)N1CCCc1nc(-c2ccccn2)no1	-100.3*	-14.5	-1.9	-6.4	-17.6%
Cc1ccc(-c2c(C(=O)N/N=C/c3cccc(Cl)c3)nnn2-c2nonc2N)cc1	30.5	-11.2	-35.5*	-7.1	-23.6%
O=C1[C@@H]2Cc3c([nH]c4ccccc34)C(c3ccccc3)N2C(=O)CN1C1CCN(Cc2ccccc2)CC1 (some centres not stated)	?	-14.2	22.5	-6.9	-25.6%
Cc1cccc(N2C(=O)c3cccc4c(N5CCCCC5)c([N+](=O)[O-])cc(c34)C2=O)c1C	-4.5	-7.6	1.2	-2.2	-12.5%
COc1ccc(C(=O)c2c(-c3ccc(OC)cc3)oc3ccccc23)cc1	-70.7*	?	/	-12.9	-11.0%
Cc1ccc(OCC(=O)OC2=C(C(=O)c3ccccc3)N(C)S(=O)(=O)c3ccccc32)cc1	/	/	/	/	-5.1%
N#C/C(=C\N1CCN(Cc2ccc3c(c2)OCO3)CC1)c1nc2ccccc2s1	-17.8	-9.5	-0.4	-14.4	31.6µM*
COc1ccc(C(=O)c2c(C(F)(F)F)oc3c2C(=O)c2ccccc2C3=O)cc1OC	-11.6	15.2	-54.6*	1.6	?
CCN(CC)c1ccc(NC(=O)CN2CCN(CC(=O)Nc3ccc(F)cc3)CC2)cc1	-101.1*	5.9	2.5	-74.6*	-17.7%
COc1ccc(C2C(C(=O)c3cccs3)=C(O)C(=O)N2c2nncs2)cc1 (configuration not stated)	-14.5	-3.2	8.6	-13.7	2µM*
O=C1c2cccc3c(N4CCCCC4)ccc(c23)C(=O)N1c1ccccc1O	-1.5	0.2	-3.3	-12.9	28.2µM*
Oc1c(Br)cc(Br)cc1CNc1cnc2ccccc2c1	-3.9	3.6	-3.4	4.4	-9.9%
CCOc1cc(CN2CCCC(CNC(=O)c3ccc(F)cc3)C2)ccc1OC (configuration not stated)	?	-1.7	1.0	18.5	-10.3%
COc1ccc(S(=O)(=O)N/N=C\c2ccc([N+](=O)[O-])o2)c(OC)c1	0.3	-29.0	/	-0.8	-19.5%
CC(=O)c1cccc(S(=O)(=O)N2CCN(c3nc4cc(C)cc(C)c4cc3C#N)CC2)c1	10.3	8.7	-0.4	-2.5	-19.5%
Cc1ccccc1NC(NC(=O)OCCn1c([N+](=O)[O-])cnc1C)C(Cl)(Cl)Cl (configuration not stated)	1.3	-82.3*	-4.6	8.3	-5.7%
Cn1cccc1/C=C1\Cc2ccccc2C1=O	-4.6	-5.9	-2.6	-14.8	-23.8%
CCOC(=O)c1cnc(-c2ccccc2)[nH]c1=O	5.4	-2.7	-14.8	25.4	2.8%
COc1ccc(N2CC(c3nc(-c4cc(OC)c(OC)c(OC)c4)no3)CC2=O)cc1Cl (configuration not stated)	/	/	/	/	-23.7%
O=C(CN1C(=O)C2CC=C(Cl)CC2C1=O)N1CCOCC1 (configuration not stated)	9.1	-2.4	-36.0*	-6.5	-15.1%
CN1CCc2c(n(CC(O)CN(CCO)CCO)c3ccccc23)C1=O (configuration not stated)	-25.9	-2.7	-50.6*	/	-16.8%
CCN(CC(=O)NC(C)C)C(=O)C(CCSC)NC(=O)c1cccc(C)c1 (configuration not stated)	-200.9*	28.1	-0.4	-154.8*	-15.0%
c1ccc(CNc2nc(N3CCN(Cc4ccccc4)CC3)nc3ccccc23)cc1	-104.4*	0.2	-0.6	-42.5	-0.1%
SMILES	KCNH2 3.1 block	Giardia kill	Coupling enz	hERG WT inh	USP1 inh
O=C(NCc1cccc(Cl)c1)C1CCCN(c2ncnc3onc(-c4ccc(F)cc4)c23)C1 (configuration not stated)	/	/	/	/	-9.2%
Cc1ccc(-n2cc(C(=O)Oc3cccc(C)c3)c3ccccc3c2=O)cc1	/	/	/	/	-4.7%
O=C(CSc1nc2ccccc2c(=O)n1Cc1ccc(Cl)cc1)NCc1cccs1	-82.0*	-7.0	3.6	-5.6	-18.5%
CC(C)(C)c1ccc(C(=O)NCCN2CCOCC2)cc1	1.7	51.8	/	10.6	-9.9%
Cc1ccc(C(=O)N2CCN(c3ccccc3F)CC2)cc1NC(=O)c1nsc2ccccc12	/	/	/	/	-15.6%
COc1ccc(CCNC(=O)c2cccs2)cc1OC	-21.4	-27.6	0.2	2.4	-7.2%
Cc1c(CNCCc2ccc(S(N)(=O)=O)cc2)c(C(=O)O)c(C)n1Cc1ccc(Cl)cc1	/	/	/	/	-11.1%

Screening data (PubChem)
